Hit rate of the full screen: of about 370,000 compounds, about 5,400 (1.5%) were called active. This is one part of a sample in which actives are shown more often than they occur. Unmarked numbers belong to inactive results.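 Rule for the calls: active = activation above the mean of all tested compounds plus 3 SD (cut at about 5.5% in these data); inactive = the rest.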

For this experiment, the system named is DAF-12 nuclear receptor (Haemonchus contortus). Description: H. contortus DAF-12 nuclear receptor activators, primary screen, cell-based, luminescence, HEK293, lit1-tk-luc reporter (AID 652067).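 Note: 100% = response to 3 µM Δ7-dafachronic acid high control.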 The conditions noted are these: HEK293 hcDAF-12 lit1-tk-luc reporter, at 6.8 µM, active compounds read high, 0% DMSO, 100% Δ7-dafachronic acid.
`COC(=O)[C@]12C[C@H](CC(=O)N3CCN(C(=O)C4CC4)CC3)C(=O)N(CCC3=CCCCC3)C1=C[C@H](C(C)C)O[C@@H]2C1CC1`: the activation was -1.23%.

`NC(=S)N/N=C/c1coc2cc(Cl)ccc2c1=O`: the activation was 5.81% (active).

For the compound `Cn1ncc([N+](=O)[O-])c1C(=O)Nc1cc(Cl)ccc1Cl`, the activation is -1.09%.

As to `C=C(C)C#CC(Cc1ccccc1)N(CC1CC1)/C(N)=N/C(=O)OCc1ccccc1` (stereo not given), the activation is -4.1%.

`COc1ccc(CNC(=O)c2ccc3oc(C(C)C)nc3c2)cc1`: the activation is 6.74% (active).

As for `c1ccc(Cc2c(-c3ccco3)nc3c4ccccc4ccn23)cc1`, the activation is 12% (active).

For the compound `O=C(Nc1ccccc1N1CCN(C(=O)c2ccccc2)CC1)c1ccco1`, the activation is -1.91%.

In the case of `CCCS(=O)(=O)Nc1c(C(=O)O)[nH]c2ccccc12`, the activation was 3.5%.

Regarding `CC1(C)OC(=O)C2=C(CC(CCc3ccccc3)OC2c2ccc(Cl)cc2)O1` (stereo not given), the activation was -1.84%.

Take `Cc1cnc(NC(=O)c2ccc(Cl)nc2)s1`: the activation was 7.6% (active).

As to `c1csc(-c2nnc(SCc3nc4ccccc4[nH]3)o2)c1`, the activation was 0.87%.

`CCn1c(SC)nc(O)c(C(c2ccc(OC)c(O)c2)c2c(O)nc(SC)n(CC)c2=O)c1=O`: the activation was -1.4%.

For the compound `CCOC(=O)[C@@]12CCC3=C1N(CCC3)C(=O)[C@H](CC(=O)N1CCN(C(=O)c3ccco3)CC1)C2`, the activation was 0.92%.

`Cc1c(C=O)c2ccccc2n1CC(=O)O`: the activation is 9.3% (active).

`C[C@@H]1ON(C)[C@H]2C[C@H]3c4cc(N5CCOCC5)ccc4CCN3C[C@@H]12`: the activation is -1.8%.

Consider `COC(=O)[C@]12C[C@H](CC(=O)NCc3ccc(C)o3)C(=O)N(CCC3=CCCCC3)C1=C[C@H](C(C)(C)C)O[C@@H]2C`, for which the activation is 0.28%.

As for `CN(Cc1ccccc1Cl)C(=O)C1CCC(=O)N(CCc2cccc(F)c2)C1` (stereo not given), the activation is -0.75%.

In the case of `Cn1c(=O)c(C(=O)Nc2ncccn2)c(O)c2ccccc21`, the activation was 9.87% (active).

Consider `COC(=O)c1cc2c(N)c(C(=O)c3ccc(Cl)cc3)sc2nc1C(OC)OC`, for which the activation was 0.3%.

For `c1ccc(-c2cc(-c3ccccc3)[nH]n2)cc1`, the activation was 11.7% (active).

For `CC(CNC(=O)c1ccc(Br)o1)NC(=O)c1ccc(Br)o1` (stereo not given), the activation is -0.92%.

For the compound `COC(=O)[C@]12C[C@H](CC(=O)NCCc3ccccc3OC)C(=O)N(Cc3ccccc3)C1=C[C@H](C(C)C)O[C@@H]2C1CC1`, the activation was -0.81%.

For `O=C(Nc1ccccc1)O/N=C1\CCCCC1c1ccc([N+](=O)[O-])cc1[N+](=O)[O-]` (stereo not given), the activation was -1.35%.

Consider `CCc1ccc(NC(=O)N2CCc3ccccc3C2)cc1`, for which the activation was 10.8% (active).

With `O=C(CSc1nc2ccccc2n1Cc1ccccc1Cl)N/N=C\c1c[nH]c2ccccc12`, the activation was 1.72%.

Regarding `O=C(c1cc(COc2ccc(F)cc2F)on1)N1CCOCC1`, the activation is 1.67%.

Turning to `CC(C)(C)c1ccc(C(=O)Nc2cc(Cl)c(Br)cc2C(=O)O)cc1`, the activation is 2.27%.

With `COC(=O)[C@]12C[C@H](CC(=O)NCc3ccccc3)C(=O)N(Cc3ccccc3)C1=C[C@H](COCc1ccccc1)O[C@@H]2C`, the activation is -1.28%.

In the case of `O=C(Nc1ccc2c(c1)CCC2)c1ccc(Br)s1`, the activation is 9.52% (active).

Take `COC(=O)C1CN(Cc2cn(Cc3ccc(F)cc3)nn2)CCS(=O)(=O)N1Cc1ccc(Cl)cc1` (stereo not given): the activation is -3.19%.

For `Cc1cccc(C)c1NC(=O)C(c1ccc(C(F)(F)F)cc1)n1c(=O)c(-c2ccco2)nc2ccccc21` (stereo not given), the activation was 0.34%.

Regarding `Cc1nc2ccc(C(=O)N3CCN(C(=O)C(C)(C)C)CC3)cc2n1C1CCCC1`, the activation is -2.87%.

In the case of `Cn1c(=O)cc(SCC(=O)N2CCN(C(=O)c3ccco3)CC2)c2ccccc21`, the activation was -0.81%.

For `O=S1(=O)c2ccc(Br)cc2OC[C@@H](Cc2ccccc2)N1Cc1cn(Cc2ccco2)nn1`, the activation is -3.82%.

Regarding `COc1ccccc1NC(=O)c1c(Br)cnn1C`, the activation was -1.66%.

Turning to `COC(=O)Cc1nnn2c1[C@H](C)[C@H](c1ccccc1[N+](=O)[O-])OCC2`, the activation was -0.26%.

As to `CN(C)c1ccc(NC(=O)NC2CCCCN(Cc3ccc(Cl)cc3)C2=O)cc1` (stereo not given), the activation was -0.06%.

Turning to `Cn1c(NC(=O)c2ccccc2)nc2ccccc21`, the activation was 14.3% (active).

On to `CN(C)c1ccnc(Nc2ccc(F)cc2)c1C#N`, for which the activation was 1%.

For `COc1cc(OC)cc(-c2nc3ccccc3c(=O)n2NC(=O)c2cccnc2Cl)c1`, the activation is -1.71%.

As for `COC(=O)c1ccc(NC(=S)Nc2cccc(C)n2)cc1`, the activation is 1.84%.

In the case of `O=C(COC(=O)c1ccco1)Nc1ccc(Cl)cn1`, the activation is 0.13%.

Turning to `Nc1ccc2nn(-c3ccc(Cl)cc3)nc2c1`, the activation is 12.2% (active).

For the compound `Cc1c(NC(=S)NCc2ccc(F)cc2)cccc1[N+](=O)[O-]`, the activation is -2.35%.

In the case of `O=C(NCc1ccccc1)[C@H]1CCCN1C(=O)[C@H]1CCCN1C(=O)c1cc(F)cc(F)c1`, the activation was 0.44%.

For `O=C(Nc1ccn(Cc2ccccc2)n1)c1n[nH]c([N+](=O)[O-])c1Cl`, the activation is 5.98% (active).

As to `CC(=O)OCCN1CCCC12CCC(c1ccccc1)CC2` (stereo not given), the activation was -0.23%.

With `O=C(Nc1cccn(Cc2c(Cl)cccc2Cl)c1=O)c1ccc(Cl)cc1`, the activation is -0.98%.

Take `CCC(c1nc2ccccc2[nH]1)n1c(=O)c(-c2cccs2)nc2ccccc21` (stereo not given): the activation is -1.27%.

With `COc1cc2cc(CN(CCN3CCCC3)C(=O)Nc3ccccc3Cl)c(=O)[nH]c2cc1OC`, the activation is -0.2%.

In the case of `Nc1nonc1-n1nnc(C(=O)N/N=C/c2ccc(Cl)cc2)c1-c1ccc2c(c1)OCO2`, the activation is 0.66%.

In the case of `COP(=O)(O)CNC(=O)OCc1ccccc1`, the activation is -1.19%.

`O=C(CSc1nc2sc3c(c2c(=O)n1-c1ccccc1)CCCC3)NN=Cc1ccc(OCc2ccccc2)cc1`: the activation was -1.69%.

For the compound `CNc1nc(Nc2ccc(C)c(Cl)c2)nc(N)c1[N+](=O)[O-]`, the activation is 10.8% (active).

For the compound `Cc1ccc(SCCC(=O)NC(C(C)C)C(C)C)cc1`, the activation was -0.97%.

Regarding `O=C(COc1ccccc1Cl)Nc1ccc(C(=O)c2ccc(C(=O)O)cc2)cc1`, the activation was -0.48%.

As for `O=C1CCC2(CCC(c3ccc(Cl)cc3)CC2)N1CCO` (stereo not given), the activation is 0.94%.

Consider `COC(=O)c1ccc(/C=N/NC(=O)C(=O)N2CCCCCC2)cc1`, for which the activation is -0.19%.

In the case of `O=C(C1CCCN1S(=O)(=O)c1ccccc1)N1CCc2ccccc2C1` (stereo not given), the activation was -0.91%.

As to `CSc1ncccc1C(=O)OCC(=O)N1CCOCC1`, the activation was -1.11%.

In the case of `COC(=O)[C@H](C(C)C)N(CCCc1cn(Cc2ccccc2)nn1)S(=O)(=O)c1ccc(F)cc1Br`, the activation is -4.11%.

With `O=C(NC(=O)c1ccccc1)Nc1ccccc1O`, the activation is 12.2% (active).

On to `COC(=O)[C@@]12CCCCC3=C1N(CCC3)C(=O)[C@H]2CC(=O)NCc1cccc2ccccc12`, for which the activation is -2.45%.

For `COc1ccc(N2CCN(CCNS(=O)(=O)c3ccc(C(C)(C)C)cc3)CC2)cc1`, the activation is -4.56%.

In the case of `COC[C@@H]1CCCN1c1ccc2c(c1)O[C@H](C)CCN(C1CC1)S2(=O)=O`, the activation was -0.65%.

In the case of `O=C(/C=C/c1cccs1)NCc1cccnc1`, the activation was -0.87%.

With `CC(C)CNc1cccc2c1S(=O)(=O)N(Cc1cn(Cc3ccc(Cl)cc3)nn1)Cc1ccccc1O2`, the activation was -0.84%.

Turning to `O=C(Cc1ccc(Cl)cc1)NC(=S)Nc1ccccc1O`, the activation was -0.62%.

As for `Cn1ccnc1SCC(=O)Nc1ccc2c(c1)OCCO2`, the activation is 6.79% (active).

Regarding `CCCOc1ccc(Oc2c(Cl)cnn(Cc3cccc4ccccc34)c2=O)cc1`, the activation is 0.08%.

For `Cc1ccccc1C(=O)OC1OC(=O)C(Cl)=C1Nc1ccccc1` (stereo not given), the activation is -2.44%.

As for `COC(=O)Nc1nc2ccc(C(=O)C3CC3)cc2[nH]1`, the activation was 0.63%.

As for `COCCN1CCN(C(=O)c2cc(COc3ccc(F)cc3Cl)on2)CC1`, the activation was -1.75%.

With `CC(=O)NC(c1cccc(F)c1)c1nc(-c2cccc(F)c2)cs1` (stereo not given), the activation is -0.83%.

`COc1ccc(-c2noc(CCC(=O)N3CCN(c4cccc(C)c4)CC3)n2)cc1`: the activation is -0.53%.

As for `CCN(CC)c1nc(-c2ccccc2)cc(C(F)(F)F)c1C#N`, the activation is -1.43%.

`COC(=O)[C@]12C[C@H](CC(=O)NCc3cccc4ccccc34)C(=O)N(CCc3ccc(OC)c(OC)c3)C1=C[C@H](C1CCCC1)O[C@@H]2C`: the activation is -3.52%.

In the case of `Cc1ccc(-c2c3c(=O)n(C)c(=O)n(C)c3cn2-n2cnnc2)cc1`, the activation is 2.64%.

Turning to `CCc1c(-c2ccccc2OC)ncn1CCc1ccccc1OC`, the activation was -2.85%.

Consider `Cc1nc(N=C(N)N)nc2c(C)cccc12`, for which the activation is 5.96% (active).

Regarding `O=C(NCCC1=CCCCC1)C1CCN(S(=O)(=O)c2ccc(Cl)s2)CC1`, the activation was -1.29%.

In the case of `COc1ccc2cc(CCl)c(Cl)nc2c1`, the activation is -0.92%.

On to `Nc1ncnc2c1ncn2[C@@H]1O[C@H](C(=O)N[C@@H](CCc2ccccc2)C(=O)NCC(=O)N2CCOCC2)[C@@H](O)[C@H]1O`, for which the activation is -0.25%.

`O=C(Nc1ccn(Cc2ccccc2)n1)c1cccc(F)c1`: the activation is 8.2% (active).

For `COC(C(=O)Nc1ccc(S(=O)(=O)Nc2ccc(C)c(C)c2)cc1)c1ccccc1` (stereo not given), the activation is 0.37%.

For the compound `CN(Cc1ccccc1)C(=O)COC(=O)/C=C/c1ccc2c(c1)OCO2`, the activation was -1.03%.

Regarding `Clc1cccc2c1C1CC2CCN1Cc1ccccc1` (stereo not given), the activation was -1.68%.

With `O=C(c1ccc2c(c1)N(Cc1ccc(F)cc1)C(=O)c1ccccc1S2(=O)=O)N1CCN(c2ccccn2)CC1`, the activation was -2.49%.

With `Cc1cccc(-n2c(O)c(C=Nc3ccccc3N)c(=O)[nH]c2=O)c1`, the activation was 6.08% (active).

As to `CC(=O)c1c(Nc2ccccc2)sc(C(=O)c2ccccc2)c1C`, the activation is -2.59%.

(Values after PubChem BioAssay AID652067 (The Scripps Research Institute Molecular Screening Center, 2013).)
